Source: PubChem BioAssay AID1159580 (chemical genetic matrix, 2015)
Hit rate of the full screen: of about 5,500 compounds, about 2,000 (36%) were called active. Not shown: some 18% with an inconclusive outcome. No stated cut-off is given here; in the data, active means normalized growth mostly below about 0.91 (no sharp cut-off); inconclusive means no clear call, values can overlap the other calls; inactive means mostly above about 0.92. The list shows a part of the results.

Assay: chemical genetic growth profiling, strain panel (AID 1159580);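 further: tested at 20 µM; growth read once vehicle control cultures reached saturation at 30 °C; 1 = growth at the plate median or of vehicle wells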
Details: S. cerevisiae deletion strains, growth OD

Measured: normalized growth

COc1c2c(c(CC=C(C)C)c3oc(=O)c(-c4ccc(O)cc4)c(O)c13)OC(C)(C)C=C2
active: locus YAL013W, strain DEP1, stronger effect = lower value 0.307 | locus YAL026C, strain drs2, stronger effect = lower value 0.87 | locus YAL030W, strain snc1, stronger effect = lower value 0.916 | locus YBL061C, strain skt5, stronger effect = lower value 0.846 | locus YBR009C, strain hhf1, stronger effect = lower value 0.656 | locus YBR023C, strain chs3, stronger effect = lower value 0.854 | locus YBR231C, strain swc5, stronger effect = lower value 0.857 | locus YCL011C, strain gbp2, stronger effect = lower value 0.759 | locus YCL029C, strain bik1, stronger effect = lower value 0.677 | locus YCL061C, strain MRC1, stronger effect = lower value 0.816 | locus YCL069W, strain vba3, stronger effect = lower value 0.812 | locus YDL074C, strain BRE1, stronger effect = lower value 0.325 | locus YDL101C, strain DUN1, stronger effect = lower value 0.862 | locus YDL192W, strain arf1, stronger effect = lower value 0.414 | locus YDR101C, strain arx1, stronger effect = lower value 0.775 | locus YDR137W, strain rgp1, stronger effect = lower value 0.819 | locus YDR159W, strain sac3, stronger effect = lower value 0.383 | locus YDR162C, strain NBP2, stronger effect = lower value 0.642 | locus YDR195W, strain ref2 0.459 | locus YDR297W, strain sur2, stronger effect = lower value 0.847 | locus YDR318W, strain mcm21, stronger effect = lower value 0.681 | locus YDR335W, strain msn5, stronger effect = lower value 0.851 | locus YDR388W, stronger effect = lower value 0.912 | locus YDR392W, strain spt3, stronger effect = lower value 0.103 | locus YDR502C, strain sam2, stronger effect = lower value 0.768 | locus YEL003W, strain gim4, stronger effect = lower value 0.766 | locus YEL061C, strain CIN8 (second series), stronger effect = lower value 0.765 | locus YER015W, strain faa2, stronger effect = lower value 0.845 | locus YER111C, strain swi4, stronger effect = lower value 0.518 | locus YER155C, strain BEM2 (second series), stronger effect = lower value 0.536 | locus YER155C, strain BEM2, stronger effect = lower value 0.277 | locus YER167W, strain BCK2, stronger effect = lower value 0.806 | locus YGL086W, strain mad1, stronger effect = lower value 0.683 | locus YGL173C, strain kem1, stronger effect = lower value 0.9 | locus YGL227W, strain vid30, stronger effect = lower value 0.765 | locus YGL248W, strain PDE1, stronger effect = lower value 0.763 | locus YGL253W, strain hxk2, stronger effect = lower value 0.838 | locus YGR078C, strain PAC10, stronger effect = lower value 0.633 | locus YGR229C, strain SMI1, stronger effect = lower value 0.409 | locus YGR252W, strain gcn5, stronger effect = lower value 0.696 | locus YHR079C, strain IRE1 (second series), stronger effect = lower value 0.868 | locus YHR094C, strain hxt1, stronger effect = lower value 0.832 | locus YHR129C, strain ARP1, stronger effect = lower value 0.61 | locus YHR142W, strain chs7, stronger effect = lower value 0.512 | locus YHR200W, strain rpn10, stronger effect = lower value 0.889 | locus YIL066C, strain RNR3, stronger effect = lower value 0.708 | locus YIL125W, strain kgd1, stronger effect = lower value 0.911 | locus YIR030C, strain dcg1, stronger effect = lower value 0.773 | locus YJL095W, strain BCK1 (second series), stronger effect = lower value 0.799 | locus YJL095W, strain BCK1, stronger effect = lower value 0.352 | locus YJL129C, strain trk1, stronger effect = lower value 0.648 | locus YJL164C, strain tpk1, stronger effect = lower value 0.747 | locus YJL166W, strain qcr8, stronger effect = lower value 0.679 | locus YJL187C, strain SWE1 (second series), stronger effect = lower value 0.837 | locus YJL187C, strain SWE1, stronger effect = lower value 0.877 | locus YKL085W, strain MDH1 (second series), stronger effect = lower value 0.909 | locus YKL085W, strain MDH1, stronger effect = lower value 0.909 | locus YKL190W, strain CNB1, stronger effect = lower value 0.851 | locus YKR001C, strain vps1, stronger effect = lower value 0.381 | locus YLL001W, strain dnm1, stronger effect = lower value 0.848 | locus YLL026W, stronger effect = lower value 0.848 | locus YLR027C, strain aat2, stronger effect = lower value 0.72 | locus YLR039C, strain RIC1, stronger effect = lower value 0.444 | locus YLR058C, strain SHM2, stronger effect = lower value 0.782 | locus YLR102C, strain apc9, stronger effect = lower value 0.847 | locus YLR221C, strain rsa3, stronger effect = lower value 0.674 | locus YLR258W, strain gsy2, stronger effect = lower value 0.824 | locus YLR262C, strain YPT6 (second series), stronger effect = lower value 0.584 | locus YLR268W, strain sec22, stronger effect = lower value 0.693 | locus YLR320W, strain mms22, stronger effect = lower value 0.65 | locus YLR342W, strain FKS1, stronger effect = lower value 0.907 | locus YLR371W, strain rom2, stronger effect = lower value 0.519 | locus YLR418C, strain cdc73, stronger effect = lower value 0.214 | locus YML016C, strain PPZ1, stronger effect = lower value 0.904 | locus YML032C, strain rad52, stronger effect = lower value 0.63 | locus YML120C, strain ndi1, stronger effect = lower value 0.467 | locus YML124C, strain tub3, stronger effect = lower value 0.858 | locus YMR058W, strain fet3, stronger effect = lower value 0.834 | locus YMR078C, strain ctf18, stronger effect = lower value 0.537 | locus YMR125W, strain sto1, stronger effect = lower value 0.866 | locus YMR129W, stronger effect = lower value 0.915 | locus YMR205C, strain PFK2, stronger effect = lower value 0.664 | locus YMR223W, strain ubp8, stronger effect = lower value 0.792 | locus YMR263W, strain SAP30, stronger effect = lower value 0.866 | locus YMR307W, strain GAS1, stronger effect = lower value 0.48 | locus YNL071W, strain lat1, stronger effect = lower value 0.484 | locus YNL233W, strain BNI4, stronger effect = lower value 0.635 | locus YNL307C, strain MCK1, stronger effect = lower value 0.24 | locus YNL322C, strain KRE1, stronger effect = lower value 0.88 | locus YNR052C, strain pop2, stronger effect = lower value 0.546 | locus YOL147C, strain pex11, stronger effect = lower value 0.481 | locus YOR001W, strain rrp6, stronger effect = lower value 0.797 | locus YOR069W, strain VPS5, stronger effect = lower value 0.896 | locus YOR070C, strain gyp1, stronger effect = lower value 0.793 | locus YOR083W, strain WHI5, stronger effect = lower value 0.876 | locus YOR136W, strain idh2, stronger effect = lower value 0.867 | locus YOR144C, strain elg1, stronger effect = lower value 0.592 | locus YOR184W, strain ser1, stronger effect = lower value 0.217 | locus YOR265W, strain rbl2, stronger effect = lower value 0.919 | locus YOR270C, strain vph1, stronger effect = lower value 0.549 | locus YOR290C, strain snf2, stronger effect = lower value 0.631 | locus YPL051W, strain arl3, stronger effect = lower value 0.787 | locus YPL078C, strain atp4, stronger effect = lower value 0.802 | locus YPL240C, strain hsp82, stronger effect = lower value 0.853 | locus YPR119W, strain clb2, stronger effect = lower value 0.735 | locus YPR163C, strain tif3, stronger effect = lower value 0.463 | locus YPR167C, strain met16, stronger effect = lower value 0.751 | strain wtn01, stronger effect = lower value 0.747
inactive: locus YAL021C, strain ccr4, stronger effect = lower value 0.989 | locus YBR021W, strain FUR4, stronger effect = lower value 0.849 | locus YBR171W, strain sec66, stronger effect = lower value 0.989 | locus YBR229C, strain ROT2, stronger effect = lower value 0.997 | locus YBR279W, strain paf1, stronger effect = lower value 0.972 | locus YCL016C, strain dcc1, stronger effect = lower value 0.938 | locus YCR088W, strain abp1, stronger effect = lower value 0.944 | locus YDL005C, strain med2, stronger effect = lower value 0.925 | locus YDL035C, strain GPR1, stronger effect = lower value 0.861 | locus YDL040C, strain nat1, stronger effect = lower value 0.992 | locus YDL185W, strain tfp1, stronger effect = lower value 1.02 | locus YDR001C, strain nth1, stronger effect = lower value 0.989 | locus YDR069C, strain doa4, stronger effect = lower value 1.01 | locus YDR150W, strain NUM1, stronger effect = lower value 1.01 | locus YDR334W, strain swr1, stronger effect = lower value 0.99 | locus YEL037C, strain rad23, stronger effect = lower value 0.992 | locus YER016W, strain bim1, stronger effect = lower value 0.969 | locus YER110C, stronger effect = lower value 0.938 | locus YFR010W, strain ubp6, stronger effect = lower value 0.977 | locus YGL078C, strain dbp3, stronger effect = lower value 0.98 | locus YGL167C, strain pmr1, stronger effect = lower value 0.976 | locus YGL240W, strain doc1, stronger effect = lower value 0.903 | locus YGR135W, strain pre9, stronger effect = lower value 0.907 | locus YHR013C, strain ard1, stronger effect = lower value 1.03 | locus YHR027C, strain rpn1, stronger effect = lower value 0.942 | locus YIL073C, strain SPO22, stronger effect = lower value 0.963 | locus YJL092W, strain hpr5, stronger effect = lower value 0.932 | locus YJL115W, strain asf1, stronger effect = lower value 1.02 | locus YJL134W, strain LCB3, stronger effect = lower value 0.977 | locus YJL154C, strain vps35, stronger effect = lower value 0.982 | locus YJL168C, strain set2, stronger effect = lower value 0.985 | locus YKL009W, strain mrt4, stronger effect = lower value 0.925 | locus YKL068W, stronger effect = lower value 0.982 | locus YKL160W, strain elf1, stronger effect = lower value 0.95 | locus YKR026C, strain gcn3, stronger effect = lower value 0.971 | locus YKR091W, strain srl3, stronger effect = lower value 0.991 | locus YLL041C, strain sdh2, stronger effect = lower value 0.984 | locus YLR342W, strain FKS1 (second series), stronger effect = lower value 0.812 | locus YLR357W, strain rsc2, stronger effect = lower value 1.01 | locus YLR370C, strain arc18, stronger effect = lower value 0.965 | locus YLR384C, strain iki3, stronger effect = lower value 1 | locus YMR231W, strain pep5, stronger effect = lower value 0.999 | locus YNL067W, strain RPL9B, stronger effect = lower value 0.938 | locus YNL128W, strain TEP1, stronger effect = lower value 0.906 | locus YNL209W, strain ssb2, stronger effect = lower value 0.935 | locus YNL248C, strain rpa49, stronger effect = lower value 0.973 | locus YNL250W, strain rad50, stronger effect = lower value 1.05 | locus YNL271C, strain bni1, stronger effect = lower value 0.976 | locus YNL298W, strain CLA4, stronger effect = lower value 0.95 | locus YNL322C, strain KRE1 (second series), stronger effect = lower value 1.03 | locus YNR049C, strain mso1, stronger effect = lower value 0.987 | locus YOL012C, strain htz1 0.365 | locus YOR061W, strain CKA2, stronger effect = lower value 0.939 | locus YOR080W, strain dia2, stronger effect = lower value 0.946 | locus YOR106W, strain vam3, stronger effect = lower value 0.883 | locus YOR316C, strain cot1, stronger effect = lower value 0.924 | locus YPL106C, strain sse1, stronger effect = lower value 0.913 | locus YPR141C, strain kar3, stronger effect = lower value 0.977
